Results as given in PubChem BioAssay (NCI).
Compounds without any hit were thinned out: in the full panel of roughly 83,000, 20% have a hit.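 Percent growth is the endpoint: 0 to 100 indicates growth inhibition (40 means 60% inhibition), 0 means no net growth, and negative values indicate cell death.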 Values without a mark were called inactive. Calls of active or inactive are those of the source. The calls were made as follows: active = growth percent below 10; inactive = the rest.

Columns and labels:
Assay in all cases: NCI-60 one-dose screen, 48 h (100 = growth as untreated, 0 = no growth, -100 = all killed)
Settings in all cases: 10 µM unless noted
SK-MEL-2 melanoma = test system: SK-MEL-2 melanoma
SN12C renal = test system: SN12C renal
UO-31 renal = test system: UO-31 renal
TK-10 renal = test system: TK-10 renal
ACHN renal = test system: ACHN renal
CAKI-1 renal = test system: CAKI-1 renal
A498 renal = test system: A498 renal
CCRF-CEM leukemia = test system: CCRF-CEM leukemia
MOLT-4 leukemia = test system: MOLT-4 leukemia
SR leukemia = test system: SR leukemia
RPMI-8226 leukemia = test system: RPMI-8226 leukemia
OVCAR-8 ovarian = test system: OVCAR-8 ovarian
OVCAR-5 ovarian = test system: OVCAR-5 ovarian
OVCAR-4 ovarian = test system: OVCAR-4 ovarian
SK-OV-3 ovarian = test system: SK-OV-3 ovarian
IGROV1 ovarian = test system: IGROV1 ovarian
OVCAR-3 ovarian = test system: OVCAR-3 ovarian
HS 578T breast = test system: HS 578T breast
NCI/ADR-RES ovarian = test system: NCI/ADR-RES ovarian
EKVX NSCLC = test system: EKVX NSCLC

| SMILES | growth (SK-MEL-2 melanoma) | growth (SN12C renal) [%] | growth (UO-31 renal) | growth (TK-10 renal) | growth (ACHN renal) | growth (CAKI-1 renal) | growth (A498 renal) | growth (CCRF-CEM leukemia) | growth (MOLT-4 leukemia) | growth (SR leukemia) | growth (RPMI-8226 leukemia) | growth (OVCAR-8 ovarian) [%] | growth (OVCAR-5 ovarian) | growth (OVCAR-4 ovarian) | growth (SK-OV-3 ovarian) | growth (IGROV1 ovarian) | growth (OVCAR-3 ovarian) | growth (HS 578T breast) | growth (NCI/ADR-RES ovarian) | growth (EKVX NSCLC) [%] |
| --- | --- | --- | --- | --- | --- | --- | --- | --- | --- | --- | --- | --- | --- | --- | --- | --- | --- | --- | --- | --- |
| CCOc1cccnc1/C=N/NC(N)=S | 52.2% | 53.5 | 9.56% (active) | 66% | 35.7% | 29% | 3.97% (active) | 17.4% | 7.07% (active) | 6.35% (active) | 49.9% | 43.7 | 66.2% | 26.5% | 42.7% | -7.7% (active) | 22.2% | 60.4% | 48.8% | – |
| O=C(Nc1cccc2[nH]c(C(F)(F)F)nc12)c1cc(Cl)ccc1Cl | -4.53% (active) | 28.7 | -3.23% (active) | 4.93% (active) | 48.1% | 31.3% | -7.02% (active) | 22.7% | 17.9% | 25.3% | 14.5% | 26.5 | 78.1% | 23.2% | 47.9% | 35.8% | 21.4% | 53.9% | 9.82% (active) | – |
| NC(N)=N/N=C/CO | 107% | 109 | 80.9% | 98.7% | 102% | 99.4% | 117% | 93.8% | 95.7% | 92% | 103% | 103 | 104% | 96% | 102% | 108% | 107% | 112% | 95.5% | – |
| Cc1cc(Cc2cc(C)cc(C(C)(C)C)c2O)c(O)c(C(C)(C)C)c1 | 68.8% | – | 43% | – | 34.3% | 31% | 90.2% | 28.5% | 29.1% | -7.3% (active) | 32.2% | 33.9 | – | 48.5% | 51.9% | 47.5% | 38.5% | – | – | 26.5 |
| CCOC(=O)c1c(C)nc2c(c1N)/C(=C/c1cc(OC)c(OC)c(OC)c1)C(=O)N2c1ccc(OC)cc1 | 67.1% | – | – | 77.4% | – | – | 82.2% | 8.45% (active) | 17.6% | 12.4% | -6.44% (active) | 37.7 | 85.7% | 87% | 105% | 33.6% | 42.1% | 95.1% | 34.7% | 93.2 |
| O=C(CCl)N1c2cccc3cccc(c23)N(C(=O)CCl)C1c1cn(-c2ccccc2)nc1-c1cccc([N+](=O)[O-])c1 | 111% | – | 66.9% | 104% | 76.7% | 92.5% | – | 8.63% (active) | 34.7% | 17.8% | -6.92% (active) | 79.3 | 108% | 96% | – | 79.5% | 61.6% | 98.6% | 94.6% | 102 |
| O=C(Oc1ccc[nH]c1=O)c1cc([N+](=O)[O-])cc([N+](=O)[O-])c1 | -11.5% (active) | – | 96.7% | 90.3% | 107% | – | – | – | 135% | 136% | – | 93.6 | 106% | 110% | 116% | 162% | 113% | 124% | 114% | 112 |
| O=C(Nc1ccc(N2CCCCC2)c(Cl)c1)c1ccc(Br)o1 | 91.9% | 80.6 | 51.5% | 102% | 64.3% | 94.8% | 102% | 74.9% | 75.4% | 40.8% | 55.7% | 59 | 114% | 73% | 107% | 75.1% | 43.6% | 72.8% | 68% | – |
| CCCCn1c(=O)[nH]c(N)c(C(c2ccc(F)cc2)c2c(N)[nH]c(=O)n(CCCC)c2=O)c1=O | 58.6% | – | – | 68.3% | 92.7% | 100% | 90.1% | 58% | 29.8% | 42% | 50% | 66.5 | 94.4% | 64.6% | 80.6% | 78.8% | 54% | 81.1% | 96.7% | 69.3 |
| C[C@@H]1C(=O)N(C[C@@H](Cc2ccccc2)NC(=O)OCc2ccccc2)[C@]1(Cc1ccccc1)C(=O)OCc1ccccc1 | – | 41.7 | 8.74% (active) | 21.4% | 22.3% | 34.8% | -13.8% (active) | 67.3% | 6.42% (active) | 16.6% | 19.6% | 40.2 | 69.1% | 1.48% (active) | 54.5% | 57.4% | 43.3% | 55.2% | 21% | 18.1 |
| Nc1c(C(=O)c2ccccc2)nnc2ncnn12 | 92% | 101 | 101% | 96% | 122% | 104% | 71.2% | 98.4% | 95.8% | 94.6% | 101% | 107 | 121% | 116% | – | 106% | 105% | 106% | 107% | – |
| COc1ccc(OC)c(Nc2nc3nonc3nc2Nc2cccc(Br)c2)c1 | -17.4% (active) | 12.4 | – | 7.4% (active) | -22.5% (active) | 0.162% (active) | – | 12.4% | 3.8% (active) | 19.6% | 2.67% (active) | 10.5 | 9% (active) | 12.1% | 3.28% (active) | 46.1% | 10.1% | 7.84% (active) | 9.06% (active) | – |
| COc1cc(/C=C2\C=C(c3ccccc3)N(CCc3ccccc3)C2=O)cc(OC)c1OC | – | 82 | 69.2% | 81.9% | 30.9% | 80.1% | 34.2% | 100% | 94.8% | 85.5% | 83.3% | 38.5 | 105% | 33.4% | 62.9% | 83.1% | 87.7% | 23.2% | 66.8% | 69.2 |
| N#Cc1c(-c2ccc(C(F)(F)F)cc2)cc(N2CC(O)C2)n2c1nc1ccccc12 | – | 72.3 | 54.5% | 64% | 43.4% | 72.1% | -4.38% (active) | 102% | 103% | 73.5% | 78.8% | 19.4 | 77.5% | -29.8% (active) | 18.8% | 60.9% | 48.4% | 17.8% | 38.3% | 63.6 |
| COc1cc2oc(-c3cccc(C(=O)Nc4ccc(C)cc4)c3)cc(=O)c2c(OC)c1OC | 42.3% | 31.6 | 44.3% | 53.3% | – | 2.16% (active) | 6.03% (active) | 34.7% | – | 12.7% | -7.08% (active) | 33.3 | 48.2% | 59.8% | – | 44.4% | 42.3% | 64.3% | 37.5% | – |
| CNC(=O)c1cc(Oc2ccc3nc(Nc4cc(Cl)cc(Cl)c4)ccc3c2)ccn1 | – | 78.9 | 58.9% | 74.3% | 62.6% | 84.1% | 35.2% | 81.1% | 33.7% | 6.56% (active) | 57.6% | 67.9 | 104% | 57.2% | 86.2% | 79.6% | 57.8% | 64.5% | 35.6% | 53.1 |
| COC1=CC(c2ccc[nH]2)=N/C1=C\c1[nH]c(C)c(C(=O)OCCn2cc(CCC[C@@H]3Cc4cc(O)ccc4C4CC[C@]5(C)[C@@H](O)CC[C@H]5C43)nn2)c1C (stereo partly specified) | 122% | – | 44.7% | 96.9% | 66.5% | 46.4% | 49.6% | 36.8% | 62.1% | 23.8% | – | 96.3 | 88.9% | – | 92.4% | 95.7% | 85.5% | 65.1% | 83.2% | – |
| C[C@@H]1C(=O)N(C[C@H](Cc2ccccc2)N(Cc2ccccc2)Cc2ccccc2)[C@]1(Cc1ccccc1)C(=O)OC(C)(C)C | – | 56.8 | 41.2% | 50.5% | 63.9% | 55.2% | 8.49% (active) | 70% | 63.8% | 56.2% | 36.8% | 66.7 | 109% | 28.8% | 73.1% | 77.5% | 54.5% | 73% | 69% | 53.2 |
| COc1ccc(-c2nc3sc4c(c3c(=O)[nH]2)CCCC4)c2ccccc12 | 29.4% | 36.2 | 24.8% | 38.3% | – | 9.7% (active) | – | 12.5% | 14.2% | 7.04% (active) | 11.5% | 12.8 | -17.7% (active) | -7.19% (active) | 33.7% | 37.5% | -64.5% (active) | -0.402% (active) | 5.34% (active) | – |
